In PubChem BioAssay:
A number with no mark means an inactive call. Unless noted, the rule behind the calls is not given here.

Target: Homeobox protein Hox-A13 (Mus musculus) (UniProt Q62424)
Assay: inhibitors of HoxA13-DNA binding, primary screen, biochemical, fluorescence polarization, labeled oligonucleotide (AID 1185)
Conditions: 15 min, higher = more signal, called active from +8 up or from −8 down

Sequence of Homeobox protein Hox-A13 (Mus musculus) (Q62424 whole entry, looked up): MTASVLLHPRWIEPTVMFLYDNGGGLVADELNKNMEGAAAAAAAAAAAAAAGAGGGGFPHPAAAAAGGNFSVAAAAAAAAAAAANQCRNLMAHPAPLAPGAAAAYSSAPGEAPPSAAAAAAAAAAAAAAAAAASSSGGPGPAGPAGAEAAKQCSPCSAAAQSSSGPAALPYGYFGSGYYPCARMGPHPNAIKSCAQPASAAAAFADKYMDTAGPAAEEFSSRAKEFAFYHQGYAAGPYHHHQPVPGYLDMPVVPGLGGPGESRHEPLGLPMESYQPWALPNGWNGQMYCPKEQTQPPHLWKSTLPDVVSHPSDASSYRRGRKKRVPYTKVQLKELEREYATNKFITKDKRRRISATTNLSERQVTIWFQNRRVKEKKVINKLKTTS

Compound	z-score
[N-]=[N+]=NCc1ccccc1[C@@H]1OC(c2ccc(OCCCO)cc2)=N[C@]1(Cc1ccccc1N=[N+]=[N-])C(=O)O	-3.59
C=CCOC(=O)[C@H]1[C@@H]2C(=O)O[C@@H](c3ccccc3)[C@@H](c3ccccc3)N2[C@@H](c2ccc(OCCOC(=O)[C@H]3C[C@H]4C(=O)N[C@@H](CC(C)C)C(=O)N4[C@H]3c3ccc(O)cc3)cc2)[C@]12C(=O)Nc1ccccc12	0.832
COc1ccc([Si](C)(C)[C@H]2[C@H](CC(=O)N3Cc4ccccc4C[C@H]3CO)O[C@@]3(C(=O)N(c4ccccc4)c4ccccc43)[C@@H]2C)cc1	-5.4
N#Cc1ccc(-c2cccc(=O)o2)cc1	0.108
COCCOC(=O)N1C(=O)[C@@]2(c3ccccc31)[C@H](C(=O)N1CCN(c3ncccn3)CC1)[C@H]1C(=O)O[C@H](c3ccccc3)[C@H](c3ccccc3)N1[C@@H]2c1ccccc1OCCO	-1.77
NC(=O)NCC#Cc1ccc2c(c1)[C@]1(C(=O)N2)[C@H](c2ccc(OCCO)cc2)N2[C@H](c3ccccc3)[C@H](c3ccccc3)OC(=O)[C@H]2[C@@H]1C(=O)O	-5.33
COC(=O)[C@@]1(Cc2ccc(OC)cc2)[C@H]2c3cc(C(=O)N(C)C)[nH]c3C[C@H]2CN1C(=O)c1ccccc1	-2.93

Test system: not listed separately
Assay: inhibitors of hydroxyurea-induced Chk1 phosphorylation, primary screen, imaging, HeLa, phospho-Chk1 antibody, percent positive cells (AID 1186)
Conditions: hydroxyurea-induced phospho-Chk1 immunofluorescence imaging, higher = more signal

Compound	z-score
COc1cc(OC)c(C(O)C2C=CC3C(=O)N(c4ccccc4)C(=O)C3N2Nc2ccc(C(C)C)cc2)cc1Br (configuration not stated)	-0.78
CC(C)c1nc2cc(Br)ccc2c(=O)o1	-0.0165
CN1C(=O)[C@@H]2[C@@H](CC(COc3ccccc3)=C3[C@@H](CCc4ccccc4)OB(O)C[C@@H]32)C1=O	0.556
O=C(NCCN1CCOCC1)[C@@H]1c2ccccc2C(=O)N(Cc2ccc(OC(F)(F)F)cc2)[C@H]1c1ccc(CO)cc1	0.0777
CN(C)c1ccc(C(O)C2C=CC3C(=O)N(Cc4ccccc4)C(=O)C3N2n2cnnc2)cc1 (configuration not stated)	-1.39
CC(C)C(O)C1C=CC2C(=O)NC(=O)C2N1Nc1ccccn1 (configuration not stated)	-0.446
COc1ccc([Si](C)(C)[C@@H]2[C@@H](CC(=O)N3Cc4ccccc4C[C@H]3CO)O[C@]3(C(=O)N(Cc4ccc(N5CCOC5=O)cc4)c4ccccc43)[C@H]2C)cc1	-0.262
COCCOC(=O)N1C(=O)[C@@]2(c3cc(C#CCC(C(=O)OC)C(=O)OC)ccc31)[C@H](C(=O)Nc1nc3ccccc3s1)[C@H]1C(=O)O[C@H](c3ccccc3)[C@H](c3ccccc3)N1[C@@H]2c1ccc(O)cc1	0.119
COc1cc(CO)cc(I)c1O[C@H]1C=C(C(=O)NCCO)C[C@@H](NC2CCCCCC2)[C@@H]1O	-0.75
O=C(NC1CC1)[C@@H]1c2ccccc2C(=O)N(Cc2ccc(OC(F)(F)F)cc2)[C@H]1c1ccc(CO)cc1	-0.453
CCOC(=O)C1=CC[C@@H](c2ccc(OC)cc2)N(S(=O)(=O)c2ccc(C)cc2)[C@H]1CC	-0.819
CC1CC/C=C\[C@H]2OC34C=CCN(C(C)(C)C)C(=O)[C@H]3N(CCCO)C(=O)[C@@H]4C2C(=O)O1 (some centres not stated)	0.0854
C=C(C)[C@@H]1CC=C(C(O)C2C=CC3C(=O)N(c4ccccc4)C(=O)C3N2Nc2ccc([N+](=O)[O-])cc2)CC1 (some centres not stated)	0.248
C=CCOC(=O)[C@@H]1[C@H]2C(=O)O[C@H](c3ccccc3)[C@H](c3ccccc3)N2[C@H](c2ccc(OCCOC(=O)[C@H]3C[C@H]4C(=O)NCC(=O)N4[C@H]3c3cccc(OCCO)c3)cc2)[C@@]12C(=O)Nc1ccc(I)cc12	-0.856
COC(=O)[C@H](Cc1ccccc1)N1CC2=CCCC=C[C@@H]2[C@H]1[C@H](O)Cc1ccccc1	-0.359
CC(=O)OCC1C2CC[C@H]3C(OCc4ccc(F)cc4C(F)(F)F)OC[C@]4(C)[C@H]3C2=C(CN4C(=O)OC(C)(C)C)[C@H](C)C1COC(C)=O (some centres not stated)	0.657
CC(=O)c1ccc(C(O)C2C=CC3C(=O)N(c4ccccc4)C(=O)C3N2Nc2ccc(C(C)C)cc2)cc1 (configuration not stated)	0.0577
CC(C)NC(=O)[C@@]1(C)c2ccccc2C(=O)N(Cc2ccccc2)[C@H]1c1ccc(CO)cc1	-0.471

Compound	z-score
CCCCC(O)C1C=CC2C(=O)N(c3ccccc3)C(=O)C2N1Nc1ccc([N+](=O)[O-])cc1 (configuration not stated)	0.391
Cc1ccc(S[C@]2(C(=O)NC3CC3)CC(=O)N(C(C)C)[C@@H]2c2ccc(CO)cc2I)cc1	-0.248
COCCOC(=O)N1C(=O)[C@@]2(c3cc(C#CCC(C(=O)OC)C(=O)OC)ccc31)[C@H](C(=O)Nc1nc3ccccc3s1)[C@H]1C(=O)O[C@H](c3ccccc3)[C@H](c3ccccc3)N1[C@@H]2c1ccc(OCCO)cc1	-0.0393
COC(=O)C1=CC(CCCO)=CC(c2cccs2)N(Cc2cc3c(cc2Br)OCO3)C=C1C(=O)OC (configuration not stated)	0.132
CN1C(=O)C2C(C1=O)C1C=C(c3ccc(CO)cc3)C2C(C2CC2)N1C (configuration not stated)	-0.287
COCCCNC(=O)[C@@H]1c2ccccc2C(=O)N(Cc2ccc(OC(F)(F)F)cc2)[C@H]1c1ccc(CO)cc1	-0.163
COCCCNC(=O)[C@@]1(CCC(=O)OC(C)(C)C)COC(c2ccc(OCCCO)cc2)=N1	-0.0385
O=C(O)[C@H](Cc1ccccc1)n1cc(C2(O)CCCCC2)nn1	0.402
CN(C)CCCC[C@@H]1NC(=O)[C@@H]2C[C@H](C(=O)NCCCCCCNC(=O)CS)[C@H](c3ccc(O)cc3)N2C1=O	-0.282
COC(=O)[C@@]1(Cc2ccc(OC)cc2)[C@H]2c3cc(C(=O)N4CCCC4)n(CCn4cc([N+](=O)[O-])nc4C)c3C[C@H]2CN1C(=O)c1ccccc1	1.65
[N-]=[N+]=NCc1ccccc1[C@@H]1OC(c2ccc(OCCCO)cc2)=N[C@]1(Cc1ccccc1N=[N+]=[N-])C(=O)O	0.277
C=CCOC(=O)[C@H]1[C@@H]2C(=O)O[C@@H](c3ccccc3)[C@@H](c3ccccc3)N2[C@@H](c2ccc(OCCOC(=O)[C@H]3C[C@H]4C(=O)N[C@@H](CC(C)C)C(=O)N4[C@H]3c3ccc(O)cc3)cc2)[C@]12C(=O)Nc1ccccc12	0.109
COc1ccc([Si](C)(C)[C@H]2[C@H](CC(=O)N3Cc4ccccc4C[C@H]3CO)O[C@@]3(C(=O)N(c4ccccc4)c4ccccc43)[C@@H]2C)cc1	-0.447
N#Cc1ccc(-c2cccc(=O)o2)cc1	0.419
COCCOC(=O)N1C(=O)[C@@]2(c3ccccc31)[C@H](C(=O)N1CCN(c3ncccn3)CC1)[C@H]1C(=O)O[C@H](c3ccccc3)[C@H](c3ccccc3)N1[C@@H]2c1ccccc1OCCO	-0.356
NC(=O)NCC#Cc1ccc2c(c1)[C@]1(C(=O)N2)[C@H](c2ccc(OCCO)cc2)N2[C@H](c3ccccc3)[C@H](c3ccccc3)OC(=O)[C@H]2[C@@H]1C(=O)O	0.31
COC(=O)[C@@]1(Cc2ccc(OC)cc2)[C@H]2c3cc(C(=O)N(C)C)[nH]c3C[C@H]2CN1C(=O)c1ccccc1	-0.041
